# Source: PubChem BioAssay AID2284167 (EPA ToxCast)
# Results filed as inconclusive are left out. Activity calls are given as the source filed them. Rule for the calls: active = hit-call score of the fitted dose curve at least 0.9, where 1 is the maximum; inconclusive = response in the unintended direction; inactive = score below 0.9.
# Target: human Neurotensin Receptor NT1 Agonism, NTSR1 (gene 4923) (UniProt P30989)
# Assay: ERF_FR_GPCR_hNTSR1: Eurofins (ERF) G Protein-Coupled Receptor (GPCR) Radioligand Binding LeadHunter Assay for human Neurotensin Receptor NT1 Agonism
# Protocol: ERF_FR_GPCR_hNTSR1 is a biochemical, single-readout assay that uses extracted gene-proteins in a cell-free assay. Measurements were taken 1 hour after chemical dosing in a 96-well plate. See NT1 Human Neurotensin GPCR Binding (Agonist Radioligand) Assay, Cerep.ERF_FR_GPCR_hNTSR1 is an assay component calculated from the ERF_FR_GPCR_hNTSR1 assay. It is designed to measure radioligand binding using a type of binding reporter as detected by scintillation counting with radiometry technology.Data from the assay component ERF_FR_GPCR_hNTSR1 was analyzed at the assay endpoint, ERF_FR_GPCR_hNTSR1, in the positive analysis fitting direction relative to DMSO as the negative control and baseline of activity. Using a type of binding reporter, gain-of-signal activity can be used to understand changes in binding as they relate to gene NTSR1. To generalize the intended target to other relatable targets, this assay endpoint is annotated to the gpcr intended target family, where the subfamily is neurotensin.
# Human cells are incubated for 60 minutes at 4 C with [125I]Tyr3-neurotensin ligand (0.05 nM) and neurotensin as control inhibitor. Test Sample Requirements: Minimum for 1) Screen: 60 ul of 10 mM stock -OR- 1 mg (pre-weighed) for 10 uM final testing. 2) Dose Response: 90 ul of 10 mM stock -OR- 1 mg (pre-weighed) for a top concentration at 10 uM.
# human Neurotensin Receptor NT1 Agonism, NTSR1 (gene 4923), sequence (P30989 whole entry, looked up): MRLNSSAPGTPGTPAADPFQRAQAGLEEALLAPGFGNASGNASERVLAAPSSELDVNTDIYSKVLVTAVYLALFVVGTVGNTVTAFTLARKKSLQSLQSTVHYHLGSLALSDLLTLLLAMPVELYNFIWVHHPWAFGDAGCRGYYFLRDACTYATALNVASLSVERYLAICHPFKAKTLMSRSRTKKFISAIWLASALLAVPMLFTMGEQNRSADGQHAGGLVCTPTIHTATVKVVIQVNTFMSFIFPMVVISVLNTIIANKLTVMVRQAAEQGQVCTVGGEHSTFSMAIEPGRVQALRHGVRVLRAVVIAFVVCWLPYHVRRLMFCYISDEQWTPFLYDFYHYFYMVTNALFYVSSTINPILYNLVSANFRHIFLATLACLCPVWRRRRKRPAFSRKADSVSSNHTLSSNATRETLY
row,Structure (SMILES),AC50
1,O=C(/C=C/c1ccc(O)cc1)CC(=O)/C=C/c1ccc(O)cc1,2990 nM (active)
